Data taken from ChEMBL document CHEMBL2218924, “A broad activity screen in support of a chemogenomic map for kinase signalling research and drug discovery” (Biochem J, 2013).

What was measured:
[1] = target: T1, cGMP-dependent protein kinase 1 (Homo sapiens) (UniProt Q13976); conditions: at 1 µM
T1 sequence (whole entry): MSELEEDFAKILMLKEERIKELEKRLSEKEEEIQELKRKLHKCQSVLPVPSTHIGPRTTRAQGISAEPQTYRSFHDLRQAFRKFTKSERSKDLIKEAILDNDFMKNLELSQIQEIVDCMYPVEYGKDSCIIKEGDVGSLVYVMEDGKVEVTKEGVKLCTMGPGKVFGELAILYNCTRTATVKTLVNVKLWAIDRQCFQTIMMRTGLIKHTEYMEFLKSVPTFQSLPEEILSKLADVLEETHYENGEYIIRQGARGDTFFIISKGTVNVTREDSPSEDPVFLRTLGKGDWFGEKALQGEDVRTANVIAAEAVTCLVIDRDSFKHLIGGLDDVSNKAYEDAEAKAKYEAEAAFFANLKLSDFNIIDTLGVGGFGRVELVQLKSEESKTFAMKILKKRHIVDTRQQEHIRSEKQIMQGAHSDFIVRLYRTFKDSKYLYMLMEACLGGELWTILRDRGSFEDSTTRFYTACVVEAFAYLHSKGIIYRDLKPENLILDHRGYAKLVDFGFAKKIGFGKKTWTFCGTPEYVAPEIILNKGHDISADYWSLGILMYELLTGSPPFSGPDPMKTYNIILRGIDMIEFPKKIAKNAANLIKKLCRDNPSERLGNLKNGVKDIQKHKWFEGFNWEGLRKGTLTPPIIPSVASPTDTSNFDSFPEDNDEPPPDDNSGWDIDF

[2] = target: T1, cGMP-dependent protein kinase 1 (Homo sapiens); conditions: at 10 µM
[3] = target: T1, cGMP-dependent protein kinase 1 (Homo sapiens); conditions: at 1 µM; remark: listed apart in the source
[4] = target: T1, cGMP-dependent protein kinase 1 (Homo sapiens); conditions: at 10 µM; remark: listed apart in the source
[5] = target: T2, MAP kinase-activated protein kinase 5 (Homo sapiens) (UniProt Q8IW41); conditions: at 1 µM
T2 sequence (whole entry): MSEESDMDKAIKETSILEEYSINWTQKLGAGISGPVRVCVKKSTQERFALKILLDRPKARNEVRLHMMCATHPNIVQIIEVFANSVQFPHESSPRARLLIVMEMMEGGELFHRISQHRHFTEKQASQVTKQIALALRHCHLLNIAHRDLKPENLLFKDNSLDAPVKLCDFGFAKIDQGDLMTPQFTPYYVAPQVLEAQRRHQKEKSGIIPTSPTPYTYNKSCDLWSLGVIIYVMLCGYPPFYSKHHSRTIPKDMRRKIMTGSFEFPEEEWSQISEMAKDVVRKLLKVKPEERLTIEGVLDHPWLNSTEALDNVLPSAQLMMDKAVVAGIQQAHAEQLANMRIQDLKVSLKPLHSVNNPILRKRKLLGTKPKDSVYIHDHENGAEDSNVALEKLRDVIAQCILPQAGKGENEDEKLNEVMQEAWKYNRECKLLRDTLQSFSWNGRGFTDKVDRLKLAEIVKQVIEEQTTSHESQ

[6] = target: T2, MAP kinase-activated protein kinase 5 (Homo sapiens); conditions: at 10 µM
[7] = target: Serine/threonine-protein kinase N2 (Homo sapiens) (UniProt Q16513); conditions: at 1 µM
[8] = target: Serine/threonine-protein kinase N2 (Homo sapiens) (UniProt Q16513); conditions: at 10 µM
[9] = target: Tyrosine-protein kinase FRK (Homo sapiens) (UniProt P42685); conditions: at 1 µM
[10] = target: Tyrosine-protein kinase FRK (Homo sapiens) (UniProt P42685); conditions: at 10 µM

Sequence of Tyrosine-protein kinase FRK (Homo sapiens) (P42685 whole entry): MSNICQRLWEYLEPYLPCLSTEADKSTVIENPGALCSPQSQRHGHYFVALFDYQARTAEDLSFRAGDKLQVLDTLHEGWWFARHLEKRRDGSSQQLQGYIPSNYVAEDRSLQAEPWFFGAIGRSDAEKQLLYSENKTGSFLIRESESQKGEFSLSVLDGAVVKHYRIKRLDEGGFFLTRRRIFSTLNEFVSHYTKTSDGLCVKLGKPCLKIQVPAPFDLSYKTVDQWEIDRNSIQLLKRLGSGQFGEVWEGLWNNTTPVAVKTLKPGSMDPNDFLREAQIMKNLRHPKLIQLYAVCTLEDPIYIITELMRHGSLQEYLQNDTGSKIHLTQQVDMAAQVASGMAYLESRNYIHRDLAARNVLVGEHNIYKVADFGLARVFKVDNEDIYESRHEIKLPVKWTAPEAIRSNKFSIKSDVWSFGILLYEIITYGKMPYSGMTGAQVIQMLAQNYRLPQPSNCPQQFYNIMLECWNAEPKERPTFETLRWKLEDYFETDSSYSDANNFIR
Sequence of Serine/threonine-protein kinase N2 (Homo sapiens) (Q16513 whole entry, looked up): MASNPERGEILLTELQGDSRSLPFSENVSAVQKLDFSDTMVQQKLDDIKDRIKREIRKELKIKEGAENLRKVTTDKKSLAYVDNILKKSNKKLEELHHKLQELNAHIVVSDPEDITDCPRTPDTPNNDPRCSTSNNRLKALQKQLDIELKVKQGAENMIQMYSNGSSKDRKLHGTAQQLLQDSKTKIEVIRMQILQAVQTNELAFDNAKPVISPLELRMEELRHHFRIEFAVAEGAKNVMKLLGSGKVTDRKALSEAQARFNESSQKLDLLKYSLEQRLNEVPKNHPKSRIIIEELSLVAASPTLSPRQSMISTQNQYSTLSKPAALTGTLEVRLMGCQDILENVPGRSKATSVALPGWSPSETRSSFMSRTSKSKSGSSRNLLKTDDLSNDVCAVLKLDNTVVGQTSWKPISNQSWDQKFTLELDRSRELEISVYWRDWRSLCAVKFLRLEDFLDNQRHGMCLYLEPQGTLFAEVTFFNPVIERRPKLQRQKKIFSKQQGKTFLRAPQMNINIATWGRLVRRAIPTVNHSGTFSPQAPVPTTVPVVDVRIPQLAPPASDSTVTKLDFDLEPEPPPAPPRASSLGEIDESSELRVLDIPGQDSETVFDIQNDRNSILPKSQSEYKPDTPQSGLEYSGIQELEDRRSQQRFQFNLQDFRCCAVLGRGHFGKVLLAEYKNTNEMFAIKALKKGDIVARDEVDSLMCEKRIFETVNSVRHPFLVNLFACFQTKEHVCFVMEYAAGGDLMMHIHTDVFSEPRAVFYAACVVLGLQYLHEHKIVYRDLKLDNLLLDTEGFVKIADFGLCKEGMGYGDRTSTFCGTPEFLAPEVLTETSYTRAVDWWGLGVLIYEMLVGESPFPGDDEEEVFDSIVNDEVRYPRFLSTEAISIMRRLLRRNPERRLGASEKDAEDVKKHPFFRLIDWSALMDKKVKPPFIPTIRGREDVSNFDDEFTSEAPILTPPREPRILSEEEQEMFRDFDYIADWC

Compound	residual activity [1] [%]	residual activity [2] [%]	residual activity [3] [%]	residual activity [4] [%]	residual activity [5] [%]	residual activity [6] [%]	residual activity [7] [%]	residual activity [8] [%]	residual activity [9] [%]	residual activity [10] [%]
CC[n+]1c(/C=C/N(C)c2ccccc2)n(-c2ccccc2)c2ccc(-c3nc4ccccc4s3)cc21	105	80	87	60	104	133	94	77	108	123
Cc1cncc2cccc(S(=O)(=O)N3CCCN(C(=O)CN)C[C@H]3C)c12	93	44	74	19	82	98	22	7	87	70
O=C(Nc1cccc(Nc2nccc(Nc3cccc(C(F)(F)F)c3)n2)c1)C1CC1	100	101	90	66	128	65	106	96	53	11
N#CCCc1ccc2c(c1)-c1[nH]c3ccc([N+](=O)[O-])cc3c1CC(=O)N2					68	43	57	28	54	22
CO[C@H]1C[C@@H]2CC[C@@H](C)[C@@](O)(O2)C(=O)C(=O)N2CCCC[C@H]2C(=O)O[C@H]([C@H](C)C[C@@H]2CC[C@@H](O)[C@H](OC)C2)CC(=O)[C@H](C)/C=C(\C)[C@@H](O)[C@@H](OC)C(=O)[C@H](C)C[C@H](C)/C=C/C=C/C=C/1C	101	128	86	85	57	62	95	116	95	112
Cc1cccc(-c2[nH]c(C(C)(C)C)nc2-c2ccc3c(c2)OCO3)n1					92	77				92
O=c1cc(-c2cccc3c2Sc2ccccc2S3)oc(N2CCOCC2)c1	102	105	81	80	99	40	112	97	94	92
Cc1nc(-c2ccccc2)c(-c2ccncc2)o1	93	80	115	90	110	115	99	76	1	2
O=C1Nc2ccccc2/C1=C1/Nc2ccccc2/C1=N\OCCC(O)CO (centres undefined)	56	19	44	9		27	76	53	11	1
COc1cc2ncnc(Nc3ccc(NC(=O)c4ccccc4)cc3)c2cc1OC	105	99	90		105	76			109	76
CN(C)c1ccc(/C=C2\C(=O)Nc3ccccc32)cc1	121	115	65	84	113	65	113	120	97	76
O=C(O)c1ccc2c3c1cccc3c(=O)n1c3ccccc3nc21	95	97	98	83	81	62	96	86	95	90
COc1ccc(S(=O)(=O)N(CCO)c2ccccc2CN(C)C/C=C/c2ccc(Cl)cc2)cc1	101	99	103	86	98	53	95	69	100	125
CN(C)CCCn1cc(C2=C(c3c[nH]c4ccccc34)C(=O)NC2=O)c2ccccc21	60	14	34	6	125	107	23	6		84
O=c1c2ccccc2[nH]c(=S)n1CCN1CCC(=C(c2ccc(F)cc2)c2ccc(F)cc2)CC1	107	103	86	87	94	74	114	109	101	89
CC(C)n1cnc2/c(=N/c3cccc(Cl)c3)nc(NCCO)[nH]c21	92	106	94	72	105	88	86	62	75	29
COc1ccc(C(=O)Nc2sc3c(c2C(N)=O)CCCC3)cc1OC	104	88	79	90	59	76	88	114	91	80
Oc1c2ccccc2c2c3c(cccc13)N=N2	79	79	90	60	59	14	74	32	91	58
